# Assay results reported in PubChem BioAssay (EPA / NIEHS).
# Inconclusive results are not listed. The source made the active and inactive calls. Rule for the calls, unless noted: active = hit-call score of the fitted dose curve at least 0.9, where 1 is the maximum; inconclusive = response in the unintended direction; inactive = score below 0.9.
# How the values were obtained:
# [1] = target: Nucleoli Translocation, AR (gene 367) (UniProt P10275); assay: UPITT_HCI_U2OS_AR_TIF2_Nucleoli_Antagonist: University of Pittsburgh U2OS Androgen Receptor-Transcriptional Intermediary Factor 2 (AR-TIF2) Antagonism High Content Imaging Assay for Nucleoli Translocation (AID 2283997)
# Sequence of Nucleoli Translocation, AR (gene 367) (P10275 whole entry, looked up): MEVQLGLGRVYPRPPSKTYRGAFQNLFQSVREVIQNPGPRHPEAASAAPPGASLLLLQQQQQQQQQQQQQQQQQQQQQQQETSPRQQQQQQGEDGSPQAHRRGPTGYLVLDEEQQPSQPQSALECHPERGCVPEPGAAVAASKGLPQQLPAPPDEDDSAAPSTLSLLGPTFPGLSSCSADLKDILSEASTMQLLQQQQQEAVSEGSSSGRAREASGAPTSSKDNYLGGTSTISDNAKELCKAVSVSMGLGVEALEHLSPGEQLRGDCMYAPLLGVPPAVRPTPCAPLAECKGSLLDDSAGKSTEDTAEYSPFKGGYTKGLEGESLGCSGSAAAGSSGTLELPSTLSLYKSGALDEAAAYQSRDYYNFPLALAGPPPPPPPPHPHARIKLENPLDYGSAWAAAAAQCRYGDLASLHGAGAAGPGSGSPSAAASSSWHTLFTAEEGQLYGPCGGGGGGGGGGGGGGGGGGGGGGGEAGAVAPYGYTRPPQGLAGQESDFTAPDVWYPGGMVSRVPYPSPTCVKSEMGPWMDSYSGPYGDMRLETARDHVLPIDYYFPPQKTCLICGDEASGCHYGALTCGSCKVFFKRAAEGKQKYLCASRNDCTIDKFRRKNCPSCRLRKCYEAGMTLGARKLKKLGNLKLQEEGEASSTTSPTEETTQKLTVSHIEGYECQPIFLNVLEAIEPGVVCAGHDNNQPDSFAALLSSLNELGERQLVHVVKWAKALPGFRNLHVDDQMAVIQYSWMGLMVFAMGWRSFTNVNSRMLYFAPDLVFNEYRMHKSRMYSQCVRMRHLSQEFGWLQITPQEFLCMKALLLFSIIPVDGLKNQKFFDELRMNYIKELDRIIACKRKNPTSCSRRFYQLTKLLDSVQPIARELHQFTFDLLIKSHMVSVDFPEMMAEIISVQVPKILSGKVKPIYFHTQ
# How it was run: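 An antagonist-mode imaging screen: engineered U2OS (AR-RFP, TIF2-GFP) exposed to 20 uM compound, 0.2% DMSO. Activity reflects nucleolar red fluorescence change relative to DHT baseline.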
# [2] = CCTE_Shafer_MEA_acute_spike_number: CCTE's Neural Acute Assay for Total Number of Spikes, Shafer Lab (AID 2284008; active = hit-call score of the fitted dose curve at least 0.9, where 1 is the maximum; inactive = score below 0.9;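 for AC50: curve fitted for decrease in spike count so AC50 reflects inhibitors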)
# How it was run: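 Rat primary cortical neurons on 48-well MEA plates, DIV 13 or 15, at 37 C. 40 min baseline then 40 min with compound (0.03-40 uM); spikes detected at 8x rms noise, expressed as percent change from baseline.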
# [3] = CCTE_Shafer_MEA_acute_firing_rate_mean: CCTE's Neural Acute Assay for Mean Firing Rate, Shafer Lab (AID 2284009; active = hit-call score of the fitted dose curve at least 0.9, where 1 is the maximum; inactive = score below 0.9;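 note: analyzed for loss of signal so actives lower firing rate relative to DMSO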)
# How it was run: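 Spontaneous spiking of primary rat cortical networks, DIV 13/15, 37 C. Compound 0.03-40 uM, n ≥3 wells; 40 min baseline vs 40 min treated. Endpoint fitted in loss-of-signal direction against DMSO.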
# [4] = CCTE_Harrill_HTTr_Viability_MCF7: CCTE's 6-hour Cell Viability Assessment for the High-Throughput Transcriptomics (HTTr) Platform, in MCF-7 cells cultured in DMEM + 10% fetal bovine serum, Harrill Lab (AID 2284010; active = hit-call score of the fitted dose curve at least 0.9, where 1 is the maximum; inactive = score below 0.9)
# How it was run: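 Propidium iodide exclusion, imaged by high-content analysis, gauged viability after a six-hour exposure across eight concentrations. Cells were MCF-7 grown in DMEM with 10% fetal bovine serum; fits run in both directions against DMSO.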
# [5] = CCTE_Harrill_HTTr_Apoptosis_MCF7: CCTE's 6-hour Apoptosis Assessment for the High-Throughput Transcriptomics (HTTr) Platform, in MCF-7 cells cultured in DMEM + 10% fetal bovine serum, Harrill Lab (AID 2284011; active = hit-call score of the fitted dose curve at least 0.9, where 1 is the maximum; inactive = score below 0.9)
# How it was run: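 MCF-7 cells in DMEM + 10% FBS exposed 6 h to chemicals over an eight-point dilution series. Caspase-3/7 activation imaged by high-content CellEvent Green staining; fitted bidirectionally versus DMSO.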
# [6] = CCTE_Harrill_HTTr_CellCount_MCF7: CCTE's Cell Proliferation Assessment for the High-Throughput Transcriptomics (HTTr) Platform, Harrill Lab (AID 2284012);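 note: cells exposed to compound for six hours; intended direction is loss of nuclei count meaning fewer cells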
# How it was run: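 Cell count from high-content imaging of Hoechst-labeled nuclei serves as viability/growth readout. Chemicals were applied to MCF-7 cells in eight concentrations for six hours, with fitting in both directions relative to DMSO.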
# [7] = CCTE_Shafer_MEA_acute_burst_number: CCTE's Neural Acute Assay for Single-Electrode Bursts, Shafer Lab (AID 2284013; active = hit-call score of the fitted dose curve at least 0.9, where 1 is the maximum; inactive = score below 0.9)
# How it was run: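 Burst totals were derived with adaptive spike detection (8x rms threshold) on filtered signals from rat cortical cultures; change relative to pre-treatment baseline after 40-min compound exposure (0.03-40 uM) was fitted in the negative direction against DMSO.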
# [8] = CCTE_Shafer_MEA_acute_burst_duration_mean: CCTE's Neural Acute Assay for Mean Burst Duration, Shafer Lab (AID 2284014; active = hit-call score of the fitted dose curve at least 0.9, where 1 is the maximum; inactive = score below 0.9;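 note: hits are decreases in mean burst duration relative to DMSO controls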)
# How it was run: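 Acute exposure of mature rat cortical networks (DIV 13 or 15) grown on microelectrode arrays to 0.03-40 uM compound. Mean burst duration compared with the 40-min pre-dose baseline over a 40-min post-dose recording at 37 C.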
# [9] = target: Nucleoli Translocation, AR (gene 367) (UniProt P10275); assay: UPITT_HCI_U2OS_AR_TIF2_Nucleoli_Agonist: University of Pittsburgh U2OS Androgen Receptor-Transcriptional Intermediary Factor 2 (AR-TIF2) Agonism High Content Imaging Assay for Nucleoli Translocation (AID 2283998)
# How it was run: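 U2OS cells expressing RFP-tagged human AR and GFP-tagged TIF2; red fluorescence in nucleoli quantified by high-content imaging. Primary screen at 20 uM final (0.2% DMSO); concentration-response 0.195–50 uM (0.5% DMSO), fitted upward versus DMSO.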
# [10] = target: Ratio of Nucleoli Translocation and Cytoplasm, AR (gene 367) (UniProt P10275); assay: UPITT_HCI_U2OS_AR_TIF2_Nucleoli_Cytoplasm_Ratio_Antagonist: University of Pittsburgh U2OS Androgen Receptor-Transcriptional Intermediary Factor 2 (AR-TIF2) Antagonism High Content Imaging Assay for Ratio of Nucleoli Translocation and Cytoplasm (AID 2283999);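 note: antagonists lower the DHT-driven ratio of nucleolar to cytoplasmic red signal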
# Sequence of Ratio of Nucleoli Translocation and Cytoplasm, AR (gene 367) (P10275 whole entry, looked up): as above
# How it was run: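 High-content imaging of red fluorescence ratio, nucleoli versus cytoplasm, in U2OS expressing AR-RFP and TIF2-GFP, fitted relative to DHT. Compounds tested once at 20 uM final, then 0.195 to 50 uM final in serial dilution.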
# [11] = target: Ratio of Nucleoli Translocation and Cytoplasm, AR (gene 367) (UniProt P10275); assay: UPITT_HCI_U2OS_AR_TIF2_Nucleoli_Cytoplasm_Ratio_Agonist: University of Pittsburgh U2OS Androgen Receptor-Transcriptional Intermediary Factor 2 (AR-TIF2) Agonism High Content Imaging Assay for Ratio of Nucleoli Translocation and Cytoplasm (AID 2284000);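 note: hits raise the red nucleolar to cytoplasm ratio above vehicle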
# How it was run: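 Primary screen at 20 uM final (0.2% DMSO), then triplicate confirmation and dose-response from 0.195 to 50 uM final (0.5% DMSO). Cells: U2OS with AR-RFP and TIF2-GFP. Endpoint is the nucleoli/cytoplasm red-fluorescence ratio, gain-of-signal vs DMSO.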
# [12] = CCTE_Simmons_MITO_basal_resp_rate: CCTE's HepG2 Seahorse XF Respirometric Screening Assay at Basal Respiratory State, Simmons Lab (AID 2284001; active = hit-call score of the fitted dose curve at least 0.9, where 1 is the maximum; inactive = score below 0.9); conditions: actives raise or lower the signal
# How it was run: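 Readout is oxygen consumption rate after test compound injection, measured by Seahorse XF in HepG2 cells. Seven concentrations from 125 nM up to 100 uM final are tested, and activity in either direction is fitted against DMSO.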
# [13] = CCTE_Simmons_MITO_max_resp_rate: CCTE's HepG2 Seahorse XF Respirometric Screening Assay at Maximal Respiratory State [uncoupled], Simmons Lab (AID 2284002; active = hit-call score of the fitted dose curve at least 0.9, where 1 is the maximum; inactive = score below 0.9); conditions: actives raise or lower the signal
# How it was run: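 HepG2 oxygen consumption measured on Seahorse XF after FCCP uncoupling, following test compound injection; 7 concentrations from 125 nM to 100 uM final. Readings every 6 min over 72 min, three biological replicates; bidirectional fit versus DMSO.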
# [14] = CCTE_Simmons_MITO_viability: CellTiter-Glo Viability Assessment for CCTE's HepG2 Seahorse XF Respirometric Screening Assay [post-hoc], Simmons Lab (AID 2284007);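 note: cells exposed to chemical for 90 min before the ATP read; actives lower ATP signal relative to DMSO baseline meaning reduced viability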
# How it was run: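 Luciferase-coupled ATP read-out after the Seahorse run: HepG2 cells treated 90 minutes with test chemical, 7-point series of 125 nM–100 uM final, in triplicate biological runs. Vehicle DMSO; dichlone as positive control over 8 concentrations.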
# DIO1 (gene 1733) = assay: CCTE_GLTED_hDIO1: CCTE's human Deiodinase 1 (DIO1) Inhibition Assay, Great Lakes Toxicology and Ecology Division (GLTED) Lab (AID 2283987);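 note: isolated human DIO1 enzyme in a cell-free setup rather than cells; enzyme activity read as free iodide liberated from substrate via Sandell-Kolthoff colorimetry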
# How it was run: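 Cell-free human DIO1 enzyme incubated 3 h with test chemical; iodide freed from substrate then measured by Sandell-Kolthoff absorbance. Run in triplicate; loss of signal relative to DMSO taken as inhibition.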
# [15] = CCTE_Harrill_HTTr_Apoptosis_DMEM_12hr: (Pilot) CCTE's 12-hour Apoptosis Assessment for the High-Throughput Transcriptomics (HTTr) Platform, in MCF-7 cells cultured in DMEM + 10% fetal bovine serum, Harrill Lab (AID 2283982; active = hit-call score of the fitted dose curve at least 0.9, where 1 is the maximum; inactive = score below 0.9)
# How it was run: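 Caspase-3/7 activity was measured by high-content imaging (CellEvent Caspase 3/7 Green) after a 12-hour exposure of MCF-7 cells grown in DMEM with 10% FBS. Eight-point concentration series, fitted bidirectionally against vehicle.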
# [16] = CCTE_Harrill_HTTr_Apoptosis_DMEM_24hr: (Pilot) CCTE's 24-hour Apoptosis Assessment for the High-Throughput Transcriptomics (HTTr) Platform, in MCF-7 cells cultured in DMEM + 10% fetal bovine serum, Harrill Lab (AID 2283983; active = hit-call score of the fitted dose curve at least 0.9, where 1 is the maximum; inactive = score below 0.9)
# How it was run: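 Caspase-3/7 activity read by high-content imaging (CellEvent Green reagent) 24 h after dosing. MCF-7 cells grown in DMEM with 10% FBS received an eight-point concentration series; fits were bidirectional versus DMSO.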
# [17] = CCTE_Harrill_HTTr_Apoptosis_PRF_DMEM_6hr: (Pilot) CCTE's 6-hour Apoptosis Assessment for the High-Throughput Transcriptomics (HTTr) Platform, in MCF-7 cells cultured phenol red-free DMEM + 10% charcoal-stripped fetal bovine serum, Harrill Lab (AID 2283984; active = hit-call score of the fitted dose curve at least 0.9, where 1 is the maximum; inactive = score below 0.9)
# How it was run: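 Caspase-3/7 activity (CellEvent Green) read by high-content imaging 6 h after dosing, eight concentrations. Cells: MCF-7, phenol red-free DMEM with 10% charcoal-stripped serum. Curves fit both directions against DMSO.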
# [18] = CCTE_Harrill_HTTr_Apoptosis_PRF_DMEM_12hr: (Pilot) CCTE's 12-hour Apoptosis Assessment for the High-Throughput Transcriptomics (HTTr) Platform, in MCF-7 cells cultured in phenol red-free DMEM + 10% charcoal-stripped fetal bovine serum, Harrill Lab (AID 2283985; active = hit-call score of the fitted dose curve at least 0.9, where 1 is the maximum; inactive = score below 0.9)
# How it was run: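 Caspase-3/7 activity by CellEvent Green high content imaging after 12 h compound exposure (eight concentrations) in MCF-7 grown in phenol red-free DMEM plus 10% charcoal-stripped serum; DMSO as baseline.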
# [19] = CCTE_Harrill_HTTr_Apoptosis_PRF_DMEM_24hr: (Pilot) CCTE's 24-hour Apoptosis Assessment for the High-Throughput Transcriptomics (HTTr) Platform, in MCF-7 cells cultured in phenol red-free DMEM + 10% charcoal-stripped fetal bovine serum, Harrill Lab (AID 2283986; active = hit-call score of the fitted dose curve at least 0.9, where 1 is the maximum; inactive = score below 0.9)
# How it was run: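 Eight concentrations tested for 24 h on MCF-7 grown in charcoal-stripped serum, phenol red-free DMEM. High content imaging of CellEvent Caspase 3/7 Green signal gives apoptosis read-out, fitted both ways relative to DMSO.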
smiles,measurement,setting,value
ClC1(Cl)C2(Cl)C3(Cl)C4(Cl)C(Cl)(Cl)C5(Cl)C3(Cl)C1(Cl)C5(Cl)C24Cl (centres undefined),outcome,[1],inactive
same,outcome,[2],inactive
same,outcome,[3],inactive
same,outcome,[4],inactive
same,outcome,[5],inactive
same,outcome,[6],inactive
same,outcome,[7],inactive
same,outcome,[8],inactive
O=C1C2(Cl)C3(Cl)C4(Cl)C(Cl)(Cl)C5(Cl)C3(Cl)C1(Cl)C5(Cl)C24Cl (centres undefined),AC50,[1],13.3 µM (active)
same,AC50,[9],12.7 µM (active)
same,AC50,[10],13.7 µM (active)
same,AC50,[11],13.1 µM (active)
same,AC50,[12],54 µM (active)
same,AC50,[13],35.8 µM (active)
same,AC50,[14],71.6 µM (active)
same,AC50,[2],1.84 µM (active)
same,AC50,[3],1.84 µM (active)
same,outcome,[4],inactive
same,outcome,[5],inactive
same,outcome,[6],inactive
same,AC50,[7],3.27 µM (active)
same,AC50,[8],9.11 µM (active)
COP(=S)(OC)Oc1cc(Cl)c(Cl)cc1Cl,outcome,[1],inactive
same,outcome,[9],inactive
same,outcome,[10],inactive
same,outcome,[11],inactive
same,outcome,[4],inactive
same,outcome,[5],inactive
same,outcome,[6],inactive
CCSC(C)CC1CC(=O)C(C(CC)=NOC/C=C/Cl)=C(O)C1 (centres undefined),outcome,[1],inactive
same,outcome,[9],inactive
same,outcome,[10],inactive
same,outcome,[11],inactive
same,outcome,[4],inactive
same,outcome,[5],inactive
O=C1C(Cl)=C(Cl)C(=O)c2ccccc21,AC50,DIO1 (gene 1733),20 µM (active)
CCC1(c2ccc(N)cc2)CCC(=O)NC1=O (centres undefined),outcome,[1],inactive
same,outcome,[10],inactive
same,outcome,[4],inactive
same,outcome,[5],inactive
same,outcome,[6],inactive
C[C@@H]1C[C@@H]([C@H](O)CC2CC(=O)NC(=O)C2)C(=O)[C@@H](C)C1,outcome,[15],inactive
same,outcome,[16],inactive
same,outcome,[17],inactive
same,outcome,[18],inactive
same,outcome,[19],inactive
same,outcome,[4],inactive
same,outcome,[5],inactive
same,outcome,[6],inactive
CC(C)(c1ccc(OCC2CO2)cc1)c1ccc(OCC2CO2)cc1 (centres undefined),AC50,DIO1 (gene 1733),1.37 µM (active)
same,AC50,[1],50 µM (active)
same,outcome,[9],inactive
same,AC50,[10],38.1 µM (active)
same,outcome,[11],inactive
same,outcome,[4],inactive
same,outcome,[5],inactive
CCC(=O)C(CC(C)N(C)C)(c1ccccc1)c1ccccc1 (centres undefined),outcome,[1],inactive
same,outcome,[9],inactive
same,outcome,[10],inactive
same,outcome,[11],inactive
same,AC50,[2],0.0569 µM (active)
same,AC50,[3],0.052 µM (active)
same,outcome,[4],inactive
same,outcome,[5],inactive
same,outcome,[6],inactive
same,outcome,[7],inactive
same,AC50,[8],0.208 µM (active)
CC(C)c1cccc(C(C)C)c1O,outcome,[1],inactive
same,outcome,[9],inactive
same,outcome,[10],inactive
same,outcome,[11],inactive
same,outcome,[4],inactive
same,outcome,[5],inactive
same,outcome,[6],inactive
CC(C)CCCCCCOC(=O)c1ccccc1C(=O)OCCCCCCC(C)C,outcome,[1],inactive
same,outcome,[11],inactive
same,outcome,[4],inactive
same,outcome,[5],inactive
same,outcome,[6],inactive
